JMJD2A Tudor: inhibitors of human JMJD2A Tudor domain; 390,000 tested, 4.4% active; O75164; AlphaScreen JMJD2A-Tudor / H3K4me3 peptide binding; Potency, µM (series often up to 114 µM), inactives show at the highest dose activity change, negative = inhibition, hits mostly inhibitors; also: % is scaled to controls: 0 for no effect and ±100 for the full control effect; nearly all actives have a fitted effect of over 50% in size
PLK1 PBD block: inhibitors of human PLK1 polo-box domain binding | P53350 | Plk1 PBD binding of FITC phosphopeptide, fluorescence polarization | Potency, µM, without a hit: max response, negative = inhibition, actives largely listed as inhibitors | 360,000 tested, 2.8% active | AID 720504; also: series mostly up to about 57 µM; % is scaled to controls: 0 for no effect and ±100 for the full control effect; nearly all actives have a fitted effect of over 65% in size
HP1b binding inh: HP1-beta chromodomain-methylated histone interaction inhibition. AlphaScreen HP1-beta / biotin-H3K9me3 peptide binding. Potency, µM (series often up to 114 µM), without a hit: at the highest dose activity change, negative = inhibition, hits mostly inhibitors. 390,000 tested, 0.56% active; also: nearly all actives have a fitted effect of over 70% in size
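Compound inhibition of the preformed complex between 50 nM HP1-beta and 50 nM biotinylated H3K9me3 peptide was read by AlphaScreen. Buffer was PBS pH 7.4 with 0.01% Tween-20. Incubations ran 30 min at room temperature, with 10 ug/mL donor/acceptor beads.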
G9a inh: blocks human histone lysine methyltransferase G9a; Q96KQ7; G9a H3K9 monomethylation, AlphaScreen, 2 h; 350,000 tested, 8.8% active; Potency, µM (highest dose often 102 µM), for the others: top-dose activity, negative = inhibition, actives largely listed as inhibitors; also: % is scaled to controls: 0 for no effect and ±100 for the full control effect; nearly all actives have a fitted effect of over 75% in size
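Enzyme 20 nM + cpd, 15 min RT; add b-H3K9 pep 500 nM / SAM 20 uM; 2 h RT; anti-H3K9me1 Ab 0.5 ug/mL + SA donor / anti-rabbit acceptor beads 20 ug/mL each, 10 min; AlphaScreen read.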
12-LOX inh: blocks human arachidonate 12S-lipoxygenase; P18054; purified 12hLO, xylenol orange hydroperoxide absorbance; Potency, µM (highest dose often 108 µM), without a hit: top-dose activity change, negative = inhibition, most hits filed as inhibitors; 580,000 tested, 1.1% active; also: % is scaled to controls: 0 for no effect and ±100 for the full control effect
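Hydroperoxide product was detected by ferrous iron/xylenol orange as the 573 to 405 nm absorbance ratio. Arachidonic acid at 40 uM (final) was turned over for 30 min at room temperature by 150 nM human 12hLO, pH 7.0 Hepes buffer, after 15 min compound preincubation.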
BAZ2B block: inhibitors of human BAZ2B bromodomain; Q9UIF8; AlphaScreen BAZ2B-H3K14Ac peptide displacement; Potency, µM (doses to about 114 µM), without a hit: at the top dose activity change, negative = inhibition, actives largely listed as inhibitors; 360,000 tested, 4.4% active; also: % is scaled to controls: 0 for no effect and ±100 for the full control effect; nearly all actives have a fitted effect of over 60% in size
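In this displacement format the biotinylated H3(5-23) peptide acetylated at Lys14 serves as ligand at 50 nM, with BAZ2B at 50 nM in PBS pH 7.4 containing 0.01% Tween-20. Donor and acceptor beads are 10 ug/mL final.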
The depositor's hits bear a star; ? = inconclusive; . = not tested or not shown; ! = not active in a repeat; [ ] = remark or other dose. Only some compounds are listed: those with a hit (about 9% of all), similar ones and a draw of the others. Calls follow the shape of the dose curve; as a rule, active = well fitted curve in the direction sought with a large enough effect; inconclusive = small, poorly fitted or top-dose-only effect, or another doubt; inactive = no such curve, though single readings can be large; an effect the other way counts as inactive or inconclusive. Potency is read from the fitted curve at half-maximal effect.

SMILES	JMJD2A Tudor	PLK1 PBD block	HP1b binding inh	G9a inh	12-LOX inh	BAZ2B block
CCOC(=O)N1CCN(c2ccc(Cl)cc2)CC1	-7%[57.1 µM]	-5%	19%	15%[59 µM]	26%	4%
C=CCNC(=S)Nc1cccc(Cl)c1	.	.	.	.	-30%	.
CC(=O)NC(c1ccc(C)cc1)c1cc([N+](=O)[O-])c2cccnc2c1O (configuration not stated)	14µM*	-23%	-21%	35µM*	45µM*	4.5µM*
CCCCC(=O)NC(=S)Nc1cc(C(=O)O)ccc1OC	-5%	-8%	30%	1%	?	-23%
CCN1CCCC1CNS(=O)(=O)c1c(C)cc(C)cc1C (configuration not stated)	9%	?	7%	-4%	?	1%
CC1CCCCC12NC(=O)N(CC(=O)Nc1ccc(N3CCCCC3)cc1)C2=O (configuration not stated)	-21%	-11%	17%	16µM*	-19%	-35%
CC(=O)N1CCN(CCS(=O)(=O)c2cc(Cl)ccc2Cl)CC1	-3%	3%	13%	.	?	.
O=C1CCC/C(=N\NC(=O)c2ccc(NS(=O)(=O)c3ccc(Br)cc3)cc2)C1	-3%	-5%	37%	79µM*	-25%	-6%
CC(NC(=O)c1ccc(N(C)C)c([N+](=O)[O-])c1)c1ccc(-n2ccnc2)cc1 (configuration not stated)	?	-9%	-7%	79µM*	15%	?
COc1ccc(O[C@H]2C=C[C@@H](c3ccccc3)O[C@@H]2COC(=O)CCC(C)=NO[C@@H]2O[C@H](COC(C)=O)[C@@H](OC(C)=O)[C@H](OC(C)=O)[C@H]2OC(C)=O)cc1	.	.	.	50µM*	.	-13%
CCC(CO)Oc1cc(NC(=O)c2ccccc2C)c2ncn(C(C)C)c2c1 (configuration not stated)	-29%	-7%	10%	.	?	.
COc1cc(N2CCCC2)c(OC)cc1/C=C(/C#N)c1cccc(F)c1	20µM*	11%	?	?	.	22µM*
CSc1ccccc1NC(=O)CN(C)C(=O)COc1cccc2cccnc12	22µM*	-8%	0%	.	-13%	.
COC(=O)c1c(NC(=O)c2nc3ccccc3s2)sc2c1CCN(C(C)=O)C2	-13%	-8%	43%	-3%	.	7%
CCN(CC)c1nc(N)n(CCSC(=S)N(C)C)c(=O)n1	-18%	-5%	47%	.	?	-4%
CCc1ccc(NC(=O)Cn2c(=O)n(-c3cccc(OC)c3)c(=O)c3c(C)c(C(=O)N(C)C)sc32)cc1	-21%	.	26%	-13%[59 µM]	-15%	1%
C=C1C=CS(=O)(=O)N(C(CC(C)C)C(=O)OC)C1 (configuration not stated)	-18%	.	37%	.	.	.
CCn1nccc1C(=O)N1CCCC(C(=O)NCc2ccccc2)CCNC(=O)CC1 (configuration not stated)	.	.	.	.	-10%	.
CCN(CC1COc2ccccc2O1)C(=O)CN1C(=O)NC(C)(c2ccc(C)cc2)C1=O (configuration not stated)	-16%	-2%	17%	-40%[59 µM]	7%	-16%
CC(=O)N1CCN(S(=O)(=O)c2cccc(C(=O)Nc3nc4c(s3)CCCC4)c2)CC1	?	-6%	9%	22%[59 µM]	0%	?
Cc1oc(/N=C/c2ccc(Cl)cc2Cl)c(C#N)c1C	-14%	-30%	22%	45µM*	?	-3%
CCOCCCn1c(=NC(=O)c2cccnc2)c(C(=O)OCC)cc2c(=O)n3ccccc3nc21	50µM*!	19µM*!	10%	2%[59 µM]	?	-27%
Cc1cc(C)c(OCCCNCc2ccccc2)c(Br)c1	25µM*	-4%	?	13µM*	?	50µM*
CCOc1cc(/C=C2\COc3ccccc3C2=O)cc(Br)c1OCC(=O)N(C)C	?	-26%	-22%	40µM*	-25%	?
COc1ccc(CC(=O)NCC2CCCN(Cc3cccc(C(F)(F)F)c3)C2)cc1 (configuration not stated)	?	27µM*	-9%	.	5%	10%
CC1=CC(C)(C)Nc2ccc(OC(=O)c3cccnc3)cc21	?	-7%	-6%	45µM*	-2%	40µM*
O=C(/C=C/c1cccc([N+](=O)[O-])c1)N1CC[C@@]2(O)CCCC[C@H]2C1	-15%	-4%	35%	-21%	9%	-3%
O=C(Nc1nnc(-c2ccco2)s1)C1CCCCC1	-28%	-5%	58%	14%[59 µM]	94%	50µM*

Source: PubChem
